Experimental findings from PubChem BioAssay (NCATS) are described below.

Experiment [1] is described as follows: qHTS for differential inhibitors of proliferation of Plasmodium falciparum line Dd2 (AID 1882).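 Further: compound exposure of 72 h on infected erythrocytes; nearly all actives have a fitted effect of over 65% in size.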 The method, boiled down:
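SYBR Green I DNA fluorescence read-out, ex 485/em 535 nm. Signals were normalized to 0.29 uM artemisinin and DMSO wells, then corrected using vehicle-only plates flanking each stack. Parasite growth ran 72 h in erythrocytes before lysis.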

The nature of experiment [2]: qHTS for differential inhibitors of proliferation of Plasmodium falciparum line W2 (AID 1883).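 Further: potency means the concentration at half of the fitted maximal effect; parasites grown with compound for 72 h before lysis and staining.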 As to conditions: Plasmodium falciparum W2 proliferation inhibition. (qHTS replaces the single test concentration by a dilution series.)
Experiment [3] in a line: qHTS for differential inhibitors of proliferation of Plasmodium falciparum line HB3 (AID 1886).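 Further: parasites grown with compound for 72 h before SYBR Green readout.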
The target of experiment [4] is ATP-dependent DNA helicase Q1 (Homo sapiens) (UniProt P46063). In words: qHTS Validation Assay for Inhibitors of RecQ-Like Dna Helicase 1 (RECQ1) (AID 2353). The method, boiled down: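 50 nM RECQ1T1 preincubated 15 min with compound in Tris pH 8.0 buffer with MgCl2, DTT, Tween-20 and 2.5 ug/ml poly(dI-dC); started with 200 nM TAMRA/BHQ-2 forked duplex and 2 mM ATP. Unwinding read as fluorescence (525/598 nm), two reads 2 h apart.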
ATP-dependent DNA helicase Q1 (Homo sapiens), sequence (P46063 whole entry, looked up): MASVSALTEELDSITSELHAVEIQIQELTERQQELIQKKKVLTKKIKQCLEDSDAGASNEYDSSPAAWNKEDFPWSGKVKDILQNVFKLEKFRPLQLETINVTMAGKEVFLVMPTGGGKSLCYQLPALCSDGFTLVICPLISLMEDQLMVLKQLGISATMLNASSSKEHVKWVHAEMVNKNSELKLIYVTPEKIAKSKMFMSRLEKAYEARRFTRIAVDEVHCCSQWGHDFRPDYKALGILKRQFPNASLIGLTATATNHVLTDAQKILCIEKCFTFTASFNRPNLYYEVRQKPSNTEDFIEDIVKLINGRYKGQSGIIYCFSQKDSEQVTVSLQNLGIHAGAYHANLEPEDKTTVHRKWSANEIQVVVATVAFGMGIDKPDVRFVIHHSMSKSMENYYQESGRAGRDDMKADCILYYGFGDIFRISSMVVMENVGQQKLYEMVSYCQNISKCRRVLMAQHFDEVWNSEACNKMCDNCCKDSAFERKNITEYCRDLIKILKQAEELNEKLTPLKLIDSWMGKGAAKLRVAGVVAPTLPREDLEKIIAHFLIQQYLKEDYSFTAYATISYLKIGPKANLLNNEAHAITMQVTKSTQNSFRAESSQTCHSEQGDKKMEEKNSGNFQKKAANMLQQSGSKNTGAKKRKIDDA

Experiment [5] in a line: Cytometric Cell-Based qHTS for Inhibitors of the mTORC1 Signaling Pathway in MEF (Tsc2-/-, p53-/-) Cells (AID 2660).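 Further: percent of cells above a phospho-rpS6 to PI ratio cutoff in each well.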 A digest of the protocol: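 Readout: Alexa-488 phospho-rpS6 (Ser235/236) intensity divided by PI intensity, thresholded against 7.5 nM rapamycin wells and reported as % positive cells. PI cell count served as the viability measure. Compound exposure was 24 hrs at 37 degree Celsius.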

Experiment [6] is described as follows: High Content Imaging Cell-Based qHTS for Inhibitors of the mTORC1 Signaling Pathway in MEF (Tsc2-/-, p53-/-) Cells (AID 2666). As to conditions: at 38.3 µM (top of the series). A digest of the protocol: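 Phospho-rpS6 (Ser235/236) immunofluorescence, normalized and scored as % positive cells using rapamycin and DMSO controls, was read in empty-vector Tsc2-/-, p53-/- MEFs after 24 h compound exposure at 37 C; propidium iodide counted cells.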

A short description of experiment [7]: High Content Imaging Cell-Based qHTS for Inhibitors of the mTORC1 Signaling Pathway in MEF Cells (AID 2667).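 Further: Tsc2-/- p53-/- MEFs stably re-expressing wild-type Tsc2 exposed 24 h.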 A digest of the protocol: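 WT MEFs (Tsc2-/-, p53-/- re-expressing Tsc2), in DMEM + 10% FBS, were treated with compound for 24 h at 37 C. Cells were then fixed and stained for phospho-rpS6 Ser235/236 with propidium iodide as cell count. Values are % positive cells, with thresholds set against rapamycin-treated cells.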

Experiment [8] is described as follows: Validation screen for small molecules that induce DNA re-replication in MCF 10A normal breast cells (AID 463097). Further: nearly all actives have a fitted effect of over 60% in size. The method, boiled down: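 MCF 10A cells exposed to compound 48 hr at 37 C, 5% CO2, then Hoechst-stained 40 min. Laser-scanning imaging of nuclear DNA content (405 nm ex, 500-530 nm em); re-replication scored as rise in nuclei with elevated fluorescence intensity.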

In experiment [9] the target is Ubiquitin carboxyl-terminal hydrolase 2 (Homo sapiens) (UniProt O75604). Kind of experiment: qHTS Validation Assay for Inhibitors of Ubiquitin-specific Protease USP2a Using CHOP2 as the Reporter (AID 463106). The method, boiled down: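 USP2 core (10 nM final) was preincubated with compound 30 min at RT in pH 8.0 Tris/CaCl2/beta-ME/CHAPS buffer. Ub-CHOP2 and reporter substrate (25 nM final each) were then added, with fluorescence (Ex 485/Em 531) read after 60 min. Data were normalized to NEM full inhibition and fitted to concentration-response curves.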

Experiment [10] concerns the target DNA polymerase III PolC-type (Bacillus subtilis (strain 168)) (UniProt P13267). In words: qHTS Validation Assay for the Inhibitors of DNA Replication in Gram-Positive Bacteria (AID 485295).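 Further: PicoGreen fluorescence of double-stranded DNA made on primed circular M13 template.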 A digest of the protocol:
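Reconstituted B. subtilis Pol III holoenzyme (PolC, beta clamp, SSB, primase) preincubated with compound, then M13Gori single-stranded circular template with dNTPs/NTPs added; room temperature reaction. Stopped with EDTA/PicoGreen; dsDNA fluorescence read, EDTA as full-inhibition control.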

Experiment [11] has as its target Tumor susceptibility gene 101 protein (Homo sapiens) (UniProt Q99816). Kind of experiment: qHTS Validation Assay for Iinhibitors of HIV-1 Budding by Blocking the Interaction of PTAP/TSG101 (AID 485342; calls by dose curve). The method, boiled down: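 Tsg101 binding domain (10 uM) with FITC-labeled PTAP peptide (50 nM) in HEPES pH 7.5 buffer, 20 min at r.t. with compounds. Binding measured by fluorescence polarization.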

The target of experiment [12] is Beta-2 adrenergic receptor (Homo sapiens) (UniProt P07550). Kind of experiment: qHTS validation assay of beta-arrestin-biased ligands of beta2-adrenergic receptor (AID 485366). A digest of the protocol:
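Tango cells (recombinant beta2-AR with recombinant beta-arrestin; recruitment releases tTA driving luciferase) were treated with compounds titrated up to 46 microM for 18 hr at 37 degrees C. Luminescence gave %Activity, and concentration-response curves were curve-classified.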

The target in experiment [13] is ATP-dependent 6-phosphofructokinase (Trypanosoma brucei brucei) (UniProt O15648). Kind of experiment: qHTS Validation Assay to Find Inhibitors of T. brucei phosphofructokinase (AID 485368). As to conditions: T. brucei PFK enzyme assay, qHTS 7-point titration; at 57.5 µM (top of the series). The method, boiled down:
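Compounds (up to 57 uM, titration series) were pinned into substrate buffer, then 1.25 nM PFK added; after 45 min at room temperature, ADP product was quantified by ADP-Glo luminescence and concentration-response curves fitted.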

For experiment [14], the target named is Thioredoxin reductase 1, cytoplasmic (Rattus norvegicus) (UniProt O89049). In words: qHTS Assay for Substrates of Mammalian Selenoprotein Thioredoxin Reductase 1 (TrxR1) (AID 488772).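 Further: NADPH fluorescence in the first read after selenite addition and not the 8 min delta; a drop in NADPH fluorescence below the no-compound background marks a TrxR1 substrate.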 The method, boiled down:
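Quantitative HTS in Tris-HCl buffer at pH 7.5 with EDTA and Tween-20, using rat TrxR1, 400 uM NADPH and 400 uM selenite (final). A fall in initial NADPH fluorescence relative to background marked substrate behaviour.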

For experiment [15] the target is unchanged. Kind of experiment: qHTS Assay for Inhibitors of Mammalian Selenoprotein Thioredoxin Reductase 1 (TrxR1) (AID 488773).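 Further: drop in NADPH fluorescence over an 8 min run after selenite addition; nearly all actives have a fitted effect of over 40% in size.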 The method, boiled down: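 Steps: enzyme (90 nM) plus NADPH (400 uM final), 5 min at ~22 deg C; compound added, 15 min; selenite (400 uM final) added; fluorescence followed for 8 min. Concentration-response curves derived from the normalized delta values.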

For experiment [16], the target named is Flap endonuclease 1 (Homo sapiens) (UniProt P39748). In words: qHTS Validation Assay for the Inhibitors of Human Flap endonuclease 1 (FEN1) (AID 488816). A digest of the protocol:
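Human FEN1 (10 nM) preincubated 15 min at room temperature with compounds, then flap DNA substrate added at 50 nM final. Fluorescence read at 0 and 15 min; concentration-response fitted with four-parameter Hill equation.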

Experiment [17] concerns the target M-phase phosphoprotein 8 (Homo sapiens) (UniProt Q99549). Kind of experiment: qHTS Validation Assay for Inhibitors for MPP8 Chromodomain Interactions with Methylated Histone Tails (AID 488949). Further: top concentration of the series differs between compounds; nearly all actives have a fitted effect of over 55% in size. A digest of the protocol: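 MPP8 (50 nM) was pre-bound to 50 nM biotinylated H3(1-18)K9me3 peptide in PBS pH 7.4 with 0.01% Tween-20. Compounds were then added for 30 min at room temperature, and complex disruption was read by AlphaScreen with streptavidin donor and nickel-chelate acceptor beads.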

For experiment [18], the target named is RecQ-like DNA helicase BLM (Homo sapiens) (UniProt P54132). In words: qHTS Validation Assay for Inhibitors of Bloom's syndrome helicase (BLM) (AID 2364). A digest of the protocol:
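50 nM BLM preincubated 15 min at room temperature with compound in pH 8.0 Tris buffer containing 2.5 ug/ml poly(dI-dC); started with 200 nM TAMRA/BHQ-2 forked duplex and 2 mM ATP (final). Unwinding read as TAMRA fluorescence increase, two reads 2 h apart.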

A short description of experiment [19]: Quantitative high throughput screen for delayed death inhibitors of the malarial parasite plastid, 96 hour incubation (AID 488745). Further: potency means the concentration at half of the fitted maximal effect; nearly all actives have a fitted effect of over 70% in size. Conditions: Plasmodium falciparum growth. A digest of the protocol:
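Growth of reporter-bearing P. falciparum in red cells is measured after 96 h with compound, covering two erythrocytic cycles. Luminescence from the integrated luciferase serves as the growth signal.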

A short description of experiment [20]: Quantitative high throughput screen for delayed death inhibitors of the malarial parasite plastid, 48 hour incubation (AID 488752). Further: potency means the concentration at half of the fitted maximal effect; nearly all actives have a fitted effect of over 65% in size. Conditions: Plasmodium falciparum growth. The method, boiled down: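 One parasite generation (48 h, 37 C, 5% CO2) of luciferase-reporter P. falciparum in erythrocytes is run with test compound; decreased luminescence indicates inhibited growth.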

Records with an inconclusive call do not appear. Active and inactive are the calls of the source. Unless noted, the call rests on the fitted dose curve; in most records, active means well fitted curve in the direction sought with a large enough effect; inconclusive means small, poorly fitted or top-dose-only effect, or another doubt; inactive means no such curve, though single readings can be large; an effect the other way counts as inactive or inconclusive.

M-phase phosphoprotein 8 (Homo sapiens), sequence (Q99549 whole entry, looked up): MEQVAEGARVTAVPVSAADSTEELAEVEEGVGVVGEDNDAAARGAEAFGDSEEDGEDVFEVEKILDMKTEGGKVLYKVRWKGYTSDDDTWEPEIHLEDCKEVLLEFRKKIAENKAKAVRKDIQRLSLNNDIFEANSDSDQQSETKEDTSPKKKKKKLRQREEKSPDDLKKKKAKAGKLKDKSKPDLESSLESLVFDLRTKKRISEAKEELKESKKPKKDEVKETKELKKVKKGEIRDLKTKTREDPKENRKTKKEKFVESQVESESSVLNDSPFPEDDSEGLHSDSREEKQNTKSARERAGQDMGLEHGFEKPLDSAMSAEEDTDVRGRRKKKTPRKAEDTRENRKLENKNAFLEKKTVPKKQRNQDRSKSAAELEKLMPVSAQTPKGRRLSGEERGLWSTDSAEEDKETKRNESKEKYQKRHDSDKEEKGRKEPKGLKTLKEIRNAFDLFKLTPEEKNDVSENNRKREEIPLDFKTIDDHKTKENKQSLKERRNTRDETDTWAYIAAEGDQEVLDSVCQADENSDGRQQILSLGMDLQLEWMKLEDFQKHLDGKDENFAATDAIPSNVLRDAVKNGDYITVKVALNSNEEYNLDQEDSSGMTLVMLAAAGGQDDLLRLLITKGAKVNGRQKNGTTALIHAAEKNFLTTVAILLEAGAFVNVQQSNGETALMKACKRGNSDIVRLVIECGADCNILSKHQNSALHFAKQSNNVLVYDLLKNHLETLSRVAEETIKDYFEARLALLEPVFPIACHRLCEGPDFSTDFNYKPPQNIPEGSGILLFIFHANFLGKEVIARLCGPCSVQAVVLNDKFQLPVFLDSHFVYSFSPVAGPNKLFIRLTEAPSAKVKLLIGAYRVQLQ
Thioredoxin reductase 1, cytoplasmic (Rattus norvegicus), sequence (O89049 whole entry, looked up): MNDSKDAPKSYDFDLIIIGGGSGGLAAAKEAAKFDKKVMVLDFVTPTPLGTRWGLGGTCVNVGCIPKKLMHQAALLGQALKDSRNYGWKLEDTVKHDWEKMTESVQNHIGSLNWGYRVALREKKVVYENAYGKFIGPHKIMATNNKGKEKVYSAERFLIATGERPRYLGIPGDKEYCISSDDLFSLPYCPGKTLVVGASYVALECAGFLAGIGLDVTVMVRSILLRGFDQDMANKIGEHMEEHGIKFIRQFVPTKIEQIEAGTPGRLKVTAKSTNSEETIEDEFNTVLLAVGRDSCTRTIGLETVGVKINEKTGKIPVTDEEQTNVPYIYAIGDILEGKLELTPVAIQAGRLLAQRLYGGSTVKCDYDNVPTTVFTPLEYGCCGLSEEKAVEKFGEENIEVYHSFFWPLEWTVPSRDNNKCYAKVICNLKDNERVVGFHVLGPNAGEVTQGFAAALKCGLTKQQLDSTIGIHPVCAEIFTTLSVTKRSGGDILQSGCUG
RecQ-like DNA helicase BLM (Homo sapiens), sequence (P54132 whole entry, looked up): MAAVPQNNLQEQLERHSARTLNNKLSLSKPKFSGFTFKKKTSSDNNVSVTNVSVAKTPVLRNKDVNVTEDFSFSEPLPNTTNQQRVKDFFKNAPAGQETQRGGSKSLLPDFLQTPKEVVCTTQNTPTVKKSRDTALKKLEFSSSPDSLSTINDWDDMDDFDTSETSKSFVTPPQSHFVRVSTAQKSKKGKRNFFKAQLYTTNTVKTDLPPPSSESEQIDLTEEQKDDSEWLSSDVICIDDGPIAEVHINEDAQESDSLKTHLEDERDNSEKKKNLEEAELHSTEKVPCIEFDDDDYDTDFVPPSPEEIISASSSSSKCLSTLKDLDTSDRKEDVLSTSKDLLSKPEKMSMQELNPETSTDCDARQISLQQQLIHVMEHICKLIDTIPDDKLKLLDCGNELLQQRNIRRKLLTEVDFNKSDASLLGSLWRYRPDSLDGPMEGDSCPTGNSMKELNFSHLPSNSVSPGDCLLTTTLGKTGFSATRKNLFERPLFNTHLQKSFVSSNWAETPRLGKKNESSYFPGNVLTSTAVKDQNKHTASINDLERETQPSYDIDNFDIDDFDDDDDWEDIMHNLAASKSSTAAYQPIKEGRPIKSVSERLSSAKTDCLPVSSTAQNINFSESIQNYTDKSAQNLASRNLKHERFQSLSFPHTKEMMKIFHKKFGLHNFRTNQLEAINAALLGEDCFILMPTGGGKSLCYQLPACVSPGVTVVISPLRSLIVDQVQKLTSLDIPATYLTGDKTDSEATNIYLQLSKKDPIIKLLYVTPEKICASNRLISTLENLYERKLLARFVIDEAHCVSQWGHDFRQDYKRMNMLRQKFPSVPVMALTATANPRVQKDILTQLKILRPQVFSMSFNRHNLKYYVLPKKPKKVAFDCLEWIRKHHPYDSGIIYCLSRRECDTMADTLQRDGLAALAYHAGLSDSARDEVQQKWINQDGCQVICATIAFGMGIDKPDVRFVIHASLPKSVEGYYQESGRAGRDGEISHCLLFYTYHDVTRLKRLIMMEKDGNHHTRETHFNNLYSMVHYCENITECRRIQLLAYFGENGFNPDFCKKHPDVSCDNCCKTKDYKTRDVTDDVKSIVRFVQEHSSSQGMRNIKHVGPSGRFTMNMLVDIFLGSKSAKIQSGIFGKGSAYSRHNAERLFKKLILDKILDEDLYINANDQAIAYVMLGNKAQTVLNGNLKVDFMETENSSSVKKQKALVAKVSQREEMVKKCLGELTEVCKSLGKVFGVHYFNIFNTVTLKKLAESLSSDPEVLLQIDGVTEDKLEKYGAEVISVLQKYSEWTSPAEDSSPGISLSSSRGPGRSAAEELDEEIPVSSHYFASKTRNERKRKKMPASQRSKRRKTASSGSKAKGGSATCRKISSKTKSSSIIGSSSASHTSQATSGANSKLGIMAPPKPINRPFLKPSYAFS
Tumor susceptibility gene 101 protein (Homo sapiens), sequence (Q99816 whole entry, looked up, the tested form may be a part): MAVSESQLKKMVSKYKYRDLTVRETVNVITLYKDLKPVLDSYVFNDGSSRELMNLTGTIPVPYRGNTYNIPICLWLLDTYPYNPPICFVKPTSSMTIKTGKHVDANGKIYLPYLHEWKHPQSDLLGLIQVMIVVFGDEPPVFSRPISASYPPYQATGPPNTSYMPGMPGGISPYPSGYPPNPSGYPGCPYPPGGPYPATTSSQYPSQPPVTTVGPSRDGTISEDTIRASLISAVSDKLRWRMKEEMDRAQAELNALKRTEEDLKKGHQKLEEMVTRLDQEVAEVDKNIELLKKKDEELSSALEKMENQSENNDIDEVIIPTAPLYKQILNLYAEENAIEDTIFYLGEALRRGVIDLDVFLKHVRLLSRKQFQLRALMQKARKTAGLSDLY
Beta-2 adrenergic receptor (Homo sapiens), sequence (P07550 whole entry, looked up): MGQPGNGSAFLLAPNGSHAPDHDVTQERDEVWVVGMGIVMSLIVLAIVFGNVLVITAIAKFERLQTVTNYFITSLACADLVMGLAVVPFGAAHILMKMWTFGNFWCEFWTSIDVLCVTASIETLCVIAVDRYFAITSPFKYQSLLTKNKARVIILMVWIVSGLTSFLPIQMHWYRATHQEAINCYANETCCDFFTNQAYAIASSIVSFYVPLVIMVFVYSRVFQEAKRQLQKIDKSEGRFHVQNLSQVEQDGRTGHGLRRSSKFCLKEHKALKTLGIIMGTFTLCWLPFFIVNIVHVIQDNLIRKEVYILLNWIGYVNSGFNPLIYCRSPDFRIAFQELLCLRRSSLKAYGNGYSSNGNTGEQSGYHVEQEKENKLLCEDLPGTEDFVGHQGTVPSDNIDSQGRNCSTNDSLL
Flap endonuclease 1 (Homo sapiens), sequence (P39748 whole entry, looked up): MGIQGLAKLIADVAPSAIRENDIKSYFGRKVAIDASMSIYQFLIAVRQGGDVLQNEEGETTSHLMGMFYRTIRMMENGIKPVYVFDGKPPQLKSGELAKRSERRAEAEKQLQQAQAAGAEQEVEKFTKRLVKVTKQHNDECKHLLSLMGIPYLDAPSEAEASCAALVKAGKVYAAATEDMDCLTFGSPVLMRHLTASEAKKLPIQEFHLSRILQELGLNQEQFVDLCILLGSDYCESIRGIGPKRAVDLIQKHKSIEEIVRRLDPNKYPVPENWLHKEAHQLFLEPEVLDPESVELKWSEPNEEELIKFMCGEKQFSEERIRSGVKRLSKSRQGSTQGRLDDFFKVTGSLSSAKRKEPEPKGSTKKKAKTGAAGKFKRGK

Turning to `O=c1c2ccccc2nc2n1CCc1c-2[nH]c2ccccc12`, the result in experiment [1], in experiment [3], in [4], in [5], in experiment [6] and in experiment [7] was inactive. Also, the outcome in experiment [8], in [9], in [10], in experiment [11], in experiment [12] and in experiment [13] was inactive. Besides, the outcome in experiment [14], in experiment [15], in experiment [16] and in experiment [17] was inactive. Moreover, in experiment [2], the Potency was 12.6 µM (active).
For the compound `CC[C@H](CO)Nc1nc(NCc2ccccc2)c2ncn(C(C)C)c2n1`, the compound was classed as inactive in experiment [4], in experiment [18] and in experiment [17]. In addition, the Potency in experiment [19] was 1.04 µM (active); in [20], 4.65 µM (active).
